Rows were chosen to be rich in hits. Some 4.7% of all compounds tested hit in one or more screens of this group.
HSF1 activator – HSF-1 activators, primary screen, NIH3T3-HGL cells, MG132 stress, luminescence, single point; NIH3T3-HGL HSF-1 luciferase reporter, 8 h; 100% = twice DMSO control signal; activation, % at 9 µM; hit rate 1.7% among 300,000; AID 504408, 2011;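 active = mean replicate activation of at least 50% with a set share of replicates each reaching 50%; inconclusive = only one of those two conditions met; inactive = mean below 50% and too few replicates reaching it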;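 also: 0% = median of the neutral control wells and 100% = twice that signal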
HSP90 inh – HSP90 inhibitors, primary screen, cell lysate, luminescence; Rabbit reticulocyte lysate, luciferase refolding luminescence, 3 h; inhibition, % at 5.6 µM; hit rate 0.91% among 290,000; AID 1789, 2009;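 active = inhibition above the screen-wide mean plus 3 SD, computed separately per campaign, cut at about 16% in these data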;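 also: 0% = DMSO wells and 100% = 60 µM geldanamycin wells; inhibitors lower the luminescence because luciferase stays unfolded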
LMP1 NFkB inh – EBV LMP1-driven NF-kappaB luciferase reporter inhibitors, primary screen, cell-based, luminescence, single point. hit rate 0.69% among 350,000. LMP1-induced NF-kappaB luciferase reporter cells. inhibition, % at 12.5 µM; in the data active = inhibition above about 41%; inconclusive = no clear call, values can overlap the other calls;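 also: 0% = neutral control wells and 100% = reference inhibitor control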
TROY NFkB inh – inhibitors of TROY-driven NF-kB signaling, primary screen, Q293 LMP1-TROYcd cells, NF-kB luciferase, uHTS; hit rate 0.98% among 360,000; AID 1347056, 2019; inhibition, % at 10 µM; Q293 LMP1-TROYcd NF-kB luciferase reporter, 4 h;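 active = compounds whose plate-normalised and pattern-corrected inhibition of the luciferase reporter signal at the single screening dose is 50% or more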
HSF1 inhib – HSF1 inhibitors in luciferase reporter cells, primary screen, cell-based, NIH3T3, luminescence. hit rate 0.77% among 300,000. AID 2098, 2009. activity change, negative = inhibition, % at 7.5 µM (by protocol). NIH3T3-HGL HSE-luciferase, MG132-induced, luminescence 8 h; hits give low values;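 active = more than half of replicate wells show activity change below -50%, luminescence cut by over half; inconclusive = some wells, but at most half, below -50%; inactive = no replicate well below -50%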;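 also: luciferase reports HSF-1 transcriptional activity via heat shock element; 0% = median of DMSO wells and -100% = zero luminescence signal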
TWEAK Fn14 block – inhibitors of TWEAK-Fn14 signaling, primary screen, luciferase reporter cells, uHTS; TWEAK-stimulated Fn14 reporter cells, luciferase luminescence, 8 h; hit rate 2% among 360,000; inhibition, % at 10 µM; in the data active = inhibition above about 50%
* = called active by the depositor; ? = inconclusive; · = not tested or not shown.

SMILES	HSF1 activator	HSP90 inh	LMP1 NFkB inh	TROY NFkB inh	HSF1 inhib	TWEAK Fn14 block
O=C(Nc1ccc2c(c1)OCCO2)c1cccc(Br)c1	57*	2	-24	-53	22	-10
CCOC(=O)c1sc(NC(=O)Nc2ccccc2)cc1C	82*	-3	-40	32	28	37
Cc1ccccc1NC(=O)c1cnc2ccccn2c1=O	-4	10	29	34	4	83*
COCCc1ccc(OC2(C)CCN(Cc3ccc(OC)c4ccccc34)C2)cc1 (stereo not given)	·	·	·	-4	·	0
CNC(=S)NNC(=O)COc1ccccc1C	57*	-1	-4	-12	15	-15
CC(C)(C)c1ccc(OCC(=O)N2CCCCCC2)c(Br)c1	69*	4	9	-6	37	-20
c1ccc(CCc2ccncc2)cc1	56*	-4	-35	-4	9	1
O=C(CCS(=O)(=O)c1ccc(Cl)cc1)N1CCCc2ccccc21	5	10	-2	65*	4	53*
CCCOC1CCCN(C(=O)c2cc(COc3c(F)cccc3F)on2)C1 (stereo not given)	58*	-3	-32	-42	42	-29
BrC(=C\c1ccccc1)/C=N/N1CCN(c2ccccc2)CC1	162*	-2	-7	-15	107	-16
Cc1nn(C(=O)c2c(-c3ccccc3)noc2C)c(C)c1N=Nc1cc(C(F)(F)F)cc(C(F)(F)F)c1	?	6	-2	68*	7	21
OC(c1ccccc1)(c1nc(-c2ccc(F)c(Cl)c2)cs1)C(F)(F)F (stereo not given)	·	·	·	9	·	31
COc1cccc(NC(=O)CNC(=O)[C@@H]2Cc3ccccc3CN2C(=O)OC(C)(C)C)c1	1	-1	-3	5	3	-6
CC(=C/c1ccccc1)/C=N/NC(=O)c1cccs1	55*	5	·	-35	14	6
Cc1cccc(C)c1Cn1c(C)c(C(=O)NCCC#N)sc1=O	·	·	·	1	·	-4
Cc1ccc(C(=O)c2no[n+]([O-])c2C(=O)c2ccc(C)cc2)cc1	11	2	1	-9	-7	53*
O=C(NCC(=O)N1CCCCCCC1)c1ccc(Cl)cc1	·	·	-7	-36	·	12
Cc1cccc(C(C(=O)NC2CCCC2)N(Cc2cccnc2)C(=O)c2csnn2)c1 (stereo not given)	4	-4	4	-4	0	25
O=C(Nc1cccc(C(F)(F)F)c1)c1cccc2c(-c3cccnc3)coc12	·	·	·	33	·	17
CCc1nc2ccc(C(=O)NCCCn3ccnc3)cn2c1N(C)Cc1ccc(N(C)C)cc1	·	·	·	-2	·	-2
CCN(CC)C(=O)CN(Cc1ccccc1)S(=O)(=O)c1ccc(F)cc1	-33	3	-4	·	-11	40
CN1CCN(CCCNC(=O)c2ccc3c(Cl)c4c(nc3c2)CCCC4)CC1	4	-1	-22	-4	15	-18
O=C(CCC1CCCCC1=O)c1ccccc1 (stereo not given)	2	2	-8	-48	5	3
CC(C)Nc1nc(Nc2ccc(Cl)cc2F)c2sccc2n1	·	·	·	14	·	26
Fc1cccc(Cl)c1/C=N/Nc1c(Cl)cncc1Cl	-12	-6	5	19	0	53*
SMILES	HSF1 activator	HSP90 inh	LMP1 NFkB inh	TROY NFkB inh	HSF1 inhib	TWEAK Fn14 block
O=C(O)C1CCC(CNCc2ccccc2Cl)CC1 (stereo not given)	-3	0	8	6	-2	56*
O=C(c1ccccc1)c1sc(Nc2ccc3c(c2)OCO3)nc1-c1ccccc1	·	·	·	-2	·	27
CCC(C)(C)c1ccc(OCCCC[n+]2ccc(C)cc2)c(C(C)(C)CC)c1	4	7	·	·	8	·
Cc1ccc(NC(=O)c2ccc(COc3ccccc3[N+](=O)[O-])o2)nc1	·	·	-10	9	·	14
Cc1ccc(-c2nn(C)c(=O)c3ccccc23)cc1S(=O)(=O)NCCN(C)C	-67	3	2	-5	-61*	8
CCOC(=O)C(CCCOc1ccccc1)C(=O)OCC	4	-3	5	·	1	63*
O=C(N/N=C/c1cccc(F)c1)c1c(O)c2c([nH]c1=O)CCCC2	-5	-1	3	53*	1	-10
Cc1cccc(Nc2nc(-c3sc(C)nc3C)cs2)c1	1	2	-21	-31	2	24
O=c1cc(C(F)(F)F)nc(SCc2cccc3ccccc23)[nH]1	-3	-2	-2	62*	-1	-28
c1ccc(CNc2nc(N3CCN(Cc4ccccc4)CC3)nc3ccccc23)cc1	-65	4	·	39	-55*	-37
O=C(COc1ccc(Br)cc1Cl)NC(=S)N1CCc2ccccc21	3	-3	-41	-38	5	-70
CC(=O)Nc1nc2c(s1)CCc1ccccc1-2	11	0	-4	-15	6	57*
O=[N+]([O-])c1ccccc1CN1CCN(Cc2ccc3ccccc3c2)CC1	-1	2	11	-8	0	65*
CN(/C(=N\S(=O)(=O)c1ccccc1)c1ccccc1)c1ccc(O)cc1	59*	2	7	-10	12	-23
CCC(=O)Nc1ccc(Cl)c(-c2nc3ncccc3o2)c1	-5	4	4	10	3	-8
CCc1ccc(NC(=S)/N=C(\N)Nc2nc(C)c3cc(CC)ccc3n2)cc1	32	1	11	41	15	57*
Cc1cc(=O)n(CCCc2ccccc2)[nH]1	32	·	6	5	9	6
O=C(NCC1CCCO1)c1ccc(Cl)c(NS(=O)(=O)c2ccc(F)cc2)c1 (stereo not given)	·	·	-6	-11	·	-9
COc1ccc2cc(C(=O)/C=C/c3cc(OC)c(OC)c(OC)c3)ccc2c1	95*	12	2	1	55	2
COc1cc(/C=C/c2ccc3cccc(O)c3n2)cc(Br)c1OC	10	-4	2	-33	0	19
COc1cc(C(=O)NCC(=O)Nc2c(C)cccc2C)ccc1OCc1ccccc1	·	·	-4	-27	·	-5

Compound activity deposited in PubChem BioAssay by several laboratories.
